Source: PubChem BioAssay (National Center for Advancing Translational Sciences (NCATS))
HepG2 tox: counter-screen for TGF-b inhibitors: cytotoxicity in HepG2 cells. HepG2 CAGA-GFP viability, ATP luminescence, 18 h. Potency, µM (series often up to 46.1 µM), without a hit: at the top dose activity change, negative = cytotoxicity, usual class: cytotoxic. 410,000 tested, 0.76% active. AID 588856
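HepG2 CAGA-GFP cells (1000/well, DMEM with 1% FBS) received compound, then TGF-beta at 500 pg/mL final, and were incubated 18 hours at 37 degrees C. Viability was read by CellTiter-Glo luminescence. Media-only wells were set as complete cell-killing and DMSO as no toxicity.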
TGFb SMAD3 inh: TGF-b pathway inhibition; HepG2 CAGA-GFP TGF-b/SMAD3 reporter, GFP fluorescence, 18 h; TGF-beta stimulated, 500 pg/mL final; 410,000 tested, 1.2% active; Potency, µM (top dose mostly 46.1 µM), inactives show top-dose activity, negative = inhibition, hits mostly inhibitors; further: on the % scale 0 is the no-effect control and ±100 the full control effect; nearly all actives have a fitted effect of over 65% in size
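Cell-based qHTS in HEPG2 carrying a CAGA-GFP Smad reporter; compounds added before 500 pg/mL final TGF-beta, 18 h incubation at 37 degrees C, GFP fluorescence quantified per cell by imaging cytometry.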
DT40 TDP1 no CPT: qHTS for Inhibitors of human tyrosyl-DNA phosphodiesterase 1 (TDP1): qHTS in cells in absence of CPT; AID 686978, 2013; 420,000 tested, 15% active; Potency, µM (doses to about 46.2 µM), for the others: at the highest dose activity change, negative = growth inhibition, most hits filed as inhibitors; DT40 Tdp1-/- hTDP1 cells, no CPT, ATP luminescence, 48 h; further: on the % scale 0 is the no-effect control and ±100 the full control effect; nearly all actives have a fitted effect of over 55% in size
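Compound effects on proliferation are scored in DT40 Tdp1-/-;hTDP1 cells in the absence of CPT. ATP levels (CellTiter-Glo luminescence) are recorded after a ≥48 hr, 37 °C incubation.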
HT1080NT lethal: kills 2HG-producing HT-1080-NT fibrosarcoma cells; HT-1080-NT fibrosarcoma viability, CellTiter-Glo ATP luminescence, 48 h; Potency, µM (highest dose often 46.1 µM), for inactives: at the top dose activity, negative = less viability, actives largely listed as cytotoxic; 360,000 tested, 1.6% active; AID 686970;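 further: NT is the 2HG producing partner of a matched IDH1 knockdown line; 0% = DMSO-treated cells and -100% = media-only wells without cells; nearly all actives have a fitted effect of over 55% in size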
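Compounds were tested in concentration-response format on HT-1080-NT cells for 48 hours at 37 degrees C. Cell viability came from CellTiter-Glo luminescence; curves were classified by r2, response magnitude and activity.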
HT1080 IDH1KD tx: toxicity to HT-1080 IDH1 knockdown cells (counter line) | HT-1080 IDH1 knockdown viability, ATP luminescence, 48 h | Potency, µM (titrated, usually from 46.1 µM), for inactives: at the top dose activity, negative = toxicity, actives largely listed as cytotoxic | 360,000 tested, 2% active;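 further: 0% = DMSO wells and -100% = cell-free medium wells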
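After a 2 h attachment period, IDH1KD HT-1080 cells took pin-transferred compound for 48 h at 37 °C; ATP-based luminescence after 10 min room-temperature reagent incubation reported viability.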
TDP1 cell CPT: DT40-hTDP1 cell growth loss with CPT. chicken DT40 Tdp1-/-;hTDP1 cells + 20 nM CPT, ATP luminescence, 48 h. Potency, µM (titrated, usually from 46.2 µM), for inactives: top-dose activity change, negative = growth inhibition, most hits filed as inhibitors. 420,000 tested, 12% active. AID 686979; further: on the % scale 0 is the no-effect control and ±100 the full control effect; nearly all actives have a fitted effect of over 55% in size
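Chicken DT40 Tdp1-/- cells complemented with human TDP1, 400 cells/well, exposed to compounds plus 20 nM camptothecin for at least 48 h at 37 C; viability read as ATP content by CellTiter-Glo luminescence.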
Starred values were filed as active, the others as inactive; ? = inconclusive; · = not tested or not shown; [ ] = remark or other dose. The list is not random: actives were taken first. Their share in the collection is about 17%. The call rests on the fitted dose curve; in most records, active means well fitted curve in the direction sought with a large enough effect; inconclusive means small, poorly fitted or top-dose-only effect, or another doubt; inactive means no such curve, though single readings can be large; an effect the other way counts as inactive or inconclusive. Potency means the concentration at half of the fitted maximal effect.

SMILES | HepG2 tox | TGFb SMAD3 inh | DT40 TDP1 no CPT | HT1080NT lethal | HT1080 IDH1KD tx | TDP1 cell CPT
Clc1cccc(-c2nc(-c3ccc(-c4nn[nH]n4)cc3)no2)c1 | 2% | ? | · | · | · | ·
N=c1n(Cc2ccccc2)c2ccccc2n1Cc1ccccc1 | -52% | ? | 21µM* | ? | -25% | 18µM*
NC(=S)NN=Cc1nccc2c(N)cccc12 | -12% | -26% | 1.2µM* | ? | ? | 1.8µM*
N#Cc1ccccc1OCCCN1CCC(C(O)(c2ccccc2)c2ccccc2)CC1 | · | · | ? | ? | ? | 18µM*
CCN(Cc1ccccc1)C(=O)CN1C(=O)COc2ccc(S(=O)(=O)N3CCOCC3)cc21 | -1% | -10% | -26% | · | · | ?
CC(C)c1ccc(Nc2nc(Nc3ccc(Cl)cc3)nc(N3CCOCC3)n2)cc1 | 3% | 21% | 11µM* | · | · | ?
COc1ccc(N2CCN(C(=O)Oc3ccc([N+](=O)[O-])cc3)CC2)cc1 | · | · | 26µM* | 2% | -10% | ?
Cc1ccc(/C=N/NC(=O)c2cccs2)o1 | -5% | -13% | -2% | 3% | -1% | -10%
CC1=C(c2ccc(C)cc2)S(=O)(=O)N(Cc2ccc(C(=O)Nc3ccccc3C)cc2)C1=O | -8% | 0% | 8.2µM* | · | · | 7.3µM*
Cc1nn(-c2ccc(F)cc2)c(Cl)c1/C=N/NC(=O)c1ccc(O)cc1 | -7% | 0% | -28% | -12% | -7% | 1%
CS(=O)(=O)N1CCN(c2ccc([N+](=O)[O-])c(NCc3ccc(Cl)cc3)c2)CC1 | -3% | ? | 18µM* | ? | ? | 26µM*
COc1ccc(S(=O)(=O)Nc2cccc(-c3ccc(N4CCOCC4)nn3)c2)cc1F | -22% | -9% | ? | · | · | ?
COCCCNC(=S)NNC(=O)C1CC1c1ccc(C(C)(C)C)cc1 (centres undefined) | -1% | -9% | 8.2µM* | -14% | -11% | 12µM*
Cc1nnc(NC(=O)CCC(=O)N2CCN(CCOc3cccc4ccccc34)CC2)s1 | -4% | 21% | 23µM* | 12% | 11% | ?
N#Cc1c(C(F)(F)F)cc(-c2ccccc2)nc1SCC(=O)Nc1sc2c(c1C#N)CCC2 | -44% | -6% | 10µM* | 0% | -20% | 13µM*
COc1ccc(Br)cc1CN1CCN(C(=O)c2ccc(OC)c(OC)c2)CC1 | -54% | ? | -28% | -4% | -4% | ?
Cn1cc(Cl)cc(C(=O)Nc2ccccc2)c1=O | -1% | 7% | -2% | 3% | -1% | 1%
O=C1C2CC3CC1CC(O)(C3)C2 | · | · | 7% | · | · | -2%
COc1ccc(CN2CCN(Cc3c[nH]c4ccccc34)CC2)c(OC)c1 | -27% | -12% | 0.29µM* | -12% | -18% | -83%
CCc1ccc2[nH]c(=O)c(CN(CCN3CCCC3)C(=O)NC3CCCCC3)cc2c1 | -49% | -3% | 23µM* | ? | ? | 16µM*
COc1cc2sc(-c3ccccc3OC)c(-c3ccc(OCCN4CCCCC4)cc3)c2cc1OC | 16µM* | ? | ? | ? | ? | ?
CCN(C(=O)COC(=O)/C=C/c1ccc(OC)c(OC)c1)c1c(N)n(Cc2ccccc2)c(=O)[nH]c1=O | 6% | 13% | 7% | 5% | -1% | -13%
O=C(Cc1ccccc1)Nc1cccc([N+](=O)[O-])c1 | -14% | -9% | 14% | -3% | -2% | 5%
CCn1c(SCc2c(F)cccc2Cl)nnc1-c1ccco1 | 0% | 11% | 18µM* | 5% | -4% | ?
CC(=O)NCC(c1cccs1)S(=O)(=O)c1ccc(F)cc1 (centres undefined) | -1% | 1% | -1% | 11% | 4% | 2%
SMILES | HepG2 tox | TGFb SMAD3 inh | DT40 TDP1 no CPT | HT1080NT lethal | HT1080 IDH1KD tx | TDP1 cell CPT
CC(CCc1ccco1)NC(=O)Cn1ncc2c1-c1ccccc1OC2 (centres undefined) | -4% | 2% | ? | -10% | 6% | ?
CC(=O)N1CCc2c(sc3c2c(=O)n(-c2cc(Cl)ccc2C)c(=O)n3Cc2ccccc2F)C1 | -32% | 15% | ? | · | · | ?
CCOC(=O)CCC(NC(=O)c1ccc(Nc2nc3ccccc3nc2C(=O)OCC)cc1)C(=O)OCC (centres undefined) | 15% | -3% | 7.3µM* | 8% | 9% | 10µM*
CC(C)(C)OC(=O)N1CCC(c2c(C(=O)N3CCN(C(=O)c4ccco4)CC3)cnn2-c2ccc(F)cc2)CC1 | -1% | 3% | 11% | 16% | 6% | -10%
CC(C)CC(N)c1csc(NC(=O)Nc2ccccc2Cc2ccccc2)n1 (centres undefined) | -92% | ? | 12µM* | ? | ? | 12µM*
COc1ccc(OC)c(C(=O)c2oc3ccccc3c2NC(C)=O)c1 | -8% | 0% | 16µM* | -19% | -28% | 23µM*
Cc1ccc(-c2cc(C(=O)NCc3ccccc3Cl)c3ccccc3n2)cc1C | -17% | -2% | ? | · | · | 15µM*
CCOc1ccc(-n2nc(CO)c(C(=O)NCCCc3ccccc3)n2)cc1 | -28% | ? | 23µM* | · | · | 15µM*
OC(CNCCc1ccc(C(F)(F)F)cc1)COC(c1ccccc1)c1ccccc1 (centres undefined) | -96% | ? | ? | ? | ? | 18µM*
Cc1noc(NC(=O)c2c(-c3c(Cl)cccc3Cl)noc2C)c1[N+](=O)[O-] | -17% | -14% | ? | -11% | -7% | ?
COc1ccc(CN(C)CC(O)COC(c2ccccc2)c2ccccc2)c(OC)c1OC (centres undefined) | -46% | ? | ? | 23µM* | ? | ?
CC(Sc1nnc(Cc2ccccc2)n1C)C(=O)NC1CC1 (centres undefined) | 1% | 16% | 12% | 9%[9.24 µM] | 10% | -8%
CCOc1cccc(C(=O)N(Cc2ccc(CC)cc2)C2CCS(=O)(=O)C2)c1 (centres undefined) | -22% | -2% | ? | · | · | 18µM*
O=C(CSc1ncc(-c2ccc(Cl)cc2)[nH]1)Nc1ccccc1F | -30% | ? | ? | · | · | ?
